Laboratory results as given in PubChem BioAssay AID1159580 (chemical genetic matrix, 2015).
Where “and” joins values, the source holds several entries; their conditions need not be identical. Identical values can stand only once. The campaign covered roughly 5,500 compounds. About 2,000 (36%) were called active. Not shown: some 18% with an inconclusive outcome. Cut-off read from the data, not from the text of the source: active = normalized growth mostly below about 0.91 (no sharp cut-off); inconclusive = no clear call, values can overlap the other calls; inactive = mostly above about 0.92. This is one part of the list.

Test: chemical genetic growth profiling, strain panel (AID 1159580);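 note: tested at 20 µM; growth read once vehicle control cultures reached saturation at 30 °C; 1 = growth at the plate median or of vehicle wells; lower values mean less growth of the strain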
Settings: S. cerevisiae deletion strains, growth OD

Measured: normalized growth

Cc1cccc(C)c1NC(=O)C1CCCCN1C (configuration not stated)
inactive: locus YAL013W, strain DEP1, active compounds read low 1.02 | locus YAL021C, strain ccr4, active compounds read low 1.02 | locus YAL026C, strain drs2, active compounds read low 0.993 | locus YAL030W, strain snc1, active compounds read low 0.985 | locus YBL061C, strain skt5, active compounds read low 0.979 | locus YBR009C, strain hhf1, active compounds read low 0.989 | locus YBR021W, strain FUR4, active compounds read low 1 | locus YBR023C, strain chs3, active compounds read low 0.991 | locus YBR171W, strain sec66, active compounds read low 0.977 | locus YBR229C, strain ROT2, active compounds read low 1.01 | locus YBR231C, strain swc5, active compounds read low 0.993 | locus YBR279W, strain paf1, active compounds read low 0.991 | locus YCL011C, strain gbp2, active compounds read low 0.988 | locus YCL016C, strain dcc1, active compounds read low 0.995 | locus YCL029C, strain bik1, active compounds read low 1.02 | locus YCL061C, strain MRC1, active compounds read low 0.975 | locus YCL069W, strain vba3, active compounds read low 0.983 | locus YCR088W, strain abp1, active compounds read low 0.992 | locus YDL005C, strain med2, active compounds read low 0.982 | locus YDL035C, strain GPR1, active compounds read low 1.01 | locus YDL040C, strain nat1, active compounds read low 0.986 | locus YDL074C, strain BRE1, active compounds read low 1 | locus YDL101C, strain DUN1, active compounds read low 1.01 | locus YDL134C, strain PPH21, active compounds read low 0.99 | locus YDL185W, strain tfp1, active compounds read low 1.01 | locus YDL192W, strain arf1, active compounds read low 1.01 | locus YDR001C, strain nth1, active compounds read low 0.985 | locus YDR069C, strain doa4, active compounds read low 1 | locus YDR101C, strain arx1, active compounds read low 1 | locus YDR137W, strain rgp1, active compounds read low 0.984 | locus YDR150W, strain NUM1, active compounds read low 1 | locus YDR159W, strain sac3, active compounds read low 0.983 | locus YDR162C, strain NBP2, active compounds read low 0.994 | locus YDR195W, strain ref2 0.986 | locus YDR297W, strain sur2, active compounds read low 0.992 | locus YDR318W, strain mcm21, active compounds read low 1.01 | locus YDR334W, strain swr1, active compounds read low 0.982 | locus YDR335W, strain msn5, active compounds read low 0.989 | locus YDR388W, active compounds read low 1.01 | locus YDR392W, strain spt3, active compounds read low 0.996 | locus YDR502C, strain sam2, active compounds read low 1.01 | locus YEL003W, strain gim4, active compounds read low 0.986 | locus YEL037C, strain rad23, active compounds read low 0.996 | locus YEL061C, strain CIN8 (second series), active compounds read low 0.992 | locus YEL061C, strain CIN8, active compounds read low 1 | locus YER015W, strain faa2, active compounds read low 0.988 | locus YER016W, strain bim1, active compounds read low 0.983 | locus YER110C, active compounds read low 1.02 | locus YER111C, strain swi4, active compounds read low 0.994 | locus YER155C, strain BEM2 (second series), active compounds read low 0.982 | locus YER155C, strain BEM2, active compounds read low 0.99 | locus YER167W, strain BCK2, active compounds read low 1 | locus YFR010W, strain ubp6, active compounds read low 0.984 | locus YGL078C, strain dbp3, active compounds read low 1.01 | locus YGL086W, strain mad1, active compounds read low 1 | locus YGL167C, strain pmr1, active compounds read low 0.995 | locus YGL173C, strain kem1, active compounds read low 0.988 | locus YGL227W, strain vid30, active compounds read low 0.98 | locus YGL240W, strain doc1, active compounds read low 0.981 | locus YGL248W, strain PDE1, active compounds read low 1 | locus YGL253W, strain hxk2, active compounds read low 0.982 | locus YGR078C, strain PAC10, active compounds read low 0.996 | locus YGR135W, strain pre9, active compounds read low 1 | locus YGR229C, strain SMI1, active compounds read low 1 | locus YGR252W, strain gcn5, active compounds read low 0.963 | locus YHR013C, strain ard1, active compounds read low 0.96 | locus YHR027C, strain rpn1, active compounds read low 0.986 | locus YHR030C, strain SLT2, active compounds read low 1 and 1.01 | locus YHR079C, strain IRE1 (second series), active compounds read low 1.01 | locus YHR079C, strain IRE1, active compounds read low 1.03 | locus YHR094C, strain hxt1, active compounds read low 1.01 | locus YHR129C, strain ARP1, active compounds read low 1.01 | locus YHR142W, strain chs7, active compounds read low 0.987 | locus YHR200W, strain rpn10, active compounds read low 1 | locus YIL066C, strain RNR3, active compounds read low 0.999 | locus YIL073C, strain SPO22, active compounds read low 1.01 | locus YIL125W, strain kgd1, active compounds read low 1.01 | locus YIR030C, strain dcg1, active compounds read low 1.01 | locus YJL092W, strain hpr5, active compounds read low 0.986 | locus YJL095W, strain BCK1 (second series), active compounds read low 0.989 | locus YJL095W, strain BCK1, active compounds read low 1.02 and 0.998 | locus YJL115W, strain asf1, active compounds read low 0.996 | locus YJL129C, strain trk1, active compounds read low 1.01 | locus YJL134W, strain LCB3, active compounds read low 1.01 | locus YJL154C, strain vps35, active compounds read low 0.994 | locus YJL164C, strain tpk1, active compounds read low 0.987 | locus YJL166W, strain qcr8, active compounds read low 0.993 | locus YJL168C, strain set2, active compounds read low 1.01 | locus YJL187C, strain SWE1 (second series), active compounds read low 1.01 | locus YJL187C, strain SWE1, active compounds read low 0.985 | locus YJR043C, strain POL32, active compounds read low 1.02 | locus YJR066W, strain TOR1, active compounds read low 0.986
